Source: the supplement of paper PMC3334620
Over roughly 33,000 sequences, “E-score (-0.5 to 0.5)” has its median near -0.043; the highest 2% begin near 0.37. The sample as a whole holds a higher share of the highest values than the screen did.

Target: T1, Upc2 (UniProt Q12151)
T1 sequence: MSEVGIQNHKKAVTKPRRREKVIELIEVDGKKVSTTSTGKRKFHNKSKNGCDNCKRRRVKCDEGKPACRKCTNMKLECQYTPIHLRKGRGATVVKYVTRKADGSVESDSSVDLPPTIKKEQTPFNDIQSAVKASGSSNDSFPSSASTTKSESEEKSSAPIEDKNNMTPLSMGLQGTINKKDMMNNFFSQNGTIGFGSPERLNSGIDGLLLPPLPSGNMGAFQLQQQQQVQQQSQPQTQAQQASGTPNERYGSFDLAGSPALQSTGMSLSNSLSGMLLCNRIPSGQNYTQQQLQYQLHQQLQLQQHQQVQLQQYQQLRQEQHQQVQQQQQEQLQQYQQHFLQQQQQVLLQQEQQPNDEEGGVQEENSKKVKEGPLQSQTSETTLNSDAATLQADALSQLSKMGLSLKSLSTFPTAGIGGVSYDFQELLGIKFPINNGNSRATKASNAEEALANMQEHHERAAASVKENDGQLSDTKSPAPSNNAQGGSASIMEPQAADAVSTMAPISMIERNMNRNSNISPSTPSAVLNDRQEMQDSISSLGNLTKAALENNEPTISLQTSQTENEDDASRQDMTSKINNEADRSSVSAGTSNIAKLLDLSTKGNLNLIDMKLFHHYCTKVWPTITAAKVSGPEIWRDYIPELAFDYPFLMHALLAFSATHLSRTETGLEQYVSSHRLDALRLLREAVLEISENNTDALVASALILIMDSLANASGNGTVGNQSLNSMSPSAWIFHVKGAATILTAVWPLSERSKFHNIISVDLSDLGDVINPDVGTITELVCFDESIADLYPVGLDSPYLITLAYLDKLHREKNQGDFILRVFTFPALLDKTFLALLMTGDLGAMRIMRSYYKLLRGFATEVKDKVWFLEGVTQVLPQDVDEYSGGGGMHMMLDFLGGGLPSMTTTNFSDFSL
Assay: PBM E-score (8-mer binding enrichment) (E-score (-0.5 to 0.5)); higher = stronger / more preferred TF binding
Settings: protein concentration: 200 nM; construct: GST-full length
Procedure: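 Universal 'all 10-mer' protein binding microarrays (Agilent AMADID 015681) probed with GST-tagged S. cerevisiae TFs (full-length or DBD) made by in vitro transcription/translation (PURExpress), about 100-200 nM. Bound TF was detected with fluorescent anti-GST. Each ungapped 8-mer (which stands for itself and its reverse complement) is scored by the PBM enrichment score (E-score), a modified Wilcoxon-Mann-Whitney statistic from -0.5 to +0.5, computed with the Universal PBM Analysis Suite. Scale: above 0.35 generally sequence-specific binding.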

Sequence | PBM E-score
CGTACCAC | 0.407
CCGTACGA | 0.443
TACTCAGA | -0.0518
CCTTAGCA | -0.336
ACTGTACC | -0.077
CATCTTCA | -0.263
CCCGTAGG | -0.0508
GCTCGTCC | -0.249
TGTTTAAA | 0.0234
AACGACCC | 0.365
GCACGACC | -0.2
GCTACGAA | 0.395
ACATAACG | 0.116
CTACGACC | 0.364
CCCTATAC | 0.342
TACGAGCA | 0.465
CGACTCTA | 0.0472
GACGAAAC | 0.251
CCGAGCTA | 0.0202
GGATCGGA | 0.0439
AGGTGAAT | -0.0674
GTGGGGCA | -0.058
CGACGATA | 0.169
CGTCGTAC | 0.474
CATCGTAC | 0.454

Sequence | PBM E-score
GGTCGCAC | 0.138
AGTATGGC | -0.129
ATTCGTGA | 0.0183
ACGAGACT | 0.337
CACACTTA | -0.00527
CAAATAGA | -0.0516
CCGTAGAA | 0.118
GGTATGGA | -0.146
GAGCTTGC | -0.231
CTACGAAA | 0.272
CTCCTATA | -0.0688
CACCACGC | -0.221
GCATCGAA | 0.00261
GGCACAAC | -0.279
AACGATGT | 0.388
GGTACACA | -0.235
GTTTACGA | 0.471
AGAACGTC | -0.066
CTCAGCTC | -0.114
ATGGTATC | 0.15
TGAAAAAA | 0.0284
AGTACGCG | 0.189
AAAATACG | 0.346
GACGGTGC | 0.0569
CCTATACC | 0.167

Sequence | PBM E-score
CACTCAGC | -0.223
ATCGATCC | -0.00332
AACGAAAT | 0.398
AAACATCG | -0.033
TGCGTAAA | 0.294
TGTCGTAA | 0.433
AGTTTAGA | -0.00847
CAAATCTG | -0.272
CGGAAGAG | -0.146
GATCGTAC | 0.442
GAGGTCGC | -0.042
CGCGTTCA | 0.242
CGTAAAAG | 0.405
AACGATAT | 0.39
ACCGATCC | -0.0521
CCTATAGC | -0.286
CGGGCATC | 0.0742
AGTACATA | -0.0422
CGTTATAC | 0.367
AACGACCG | 0.403
ACGTACAC | 0.297
AACGAATA | 0.381
ATCGTACG | 0.435
CGCAAACA | 0.0866
CACGATGG | 0.0566

Sequence | PBM E-score
CACTGAGA | -0.0162
CGATTGAA | 0.0171
CCTTATAA | 0.0883
ATGGGAGA | -0.251
GCTCATCA | -0.195
ACGTACCC | 0.203
CGTTCGTC | 0.293
ACAAAGGA | -0.0862
ATTTAACA | 0.0412
CACGACTG | 0.0762
CATACGAA | 0.466
ATCGCAAG | -0.255
AGATCTCG | 0.235
AGCGTTTG | 0.149
CGCGTACC | 0.302
CTGGCTCC | -0.252
CGCGTACA | 0.35
AAGGAATT | -0.215
ATTCTAAC | -0.125
ATACGGAC | 0.394
ACCCTGGA | -0.0506
ATGTCGTA | 0.45
AATACGAA | 0.424
AATAAACT | -0.0754
ACCGAGCT | 0.186

Sequence | PBM E-score
CGCAAATA | 0.0612
CTACGACA | 0.311
AACGAACT | 0.371
GCCAAACA | -0.0676
GCGTCGCA | 0.19
CAAACGAA | 0.467
GGTCTGAA | 0.0866
CGTAGGGA | -0.0318
ACAATCCA | -0.0823
GCTAAACC | 0.03
CCCCGTAA | 0.308
ACGAGTCA | 0.249
AATCGTTA | 0.292
CCCCTATA | 0.0494
GACGAAAA | 0.177
ACTTGGCC | -0.0135
GAATTTGA | -0.0533
AACATTGT | 0.0538
CAGTCGGA | -0.016
CAACTGCG | -0.0371
GACCCCAA | -0.0347
ATTCTAAA | 0.155
AGCTCACT | -0.138
ATAACGAA | 0.197
GTTCGTGA | 0.0858

Sequence | PBM E-score
CTTACGCA | 0.146
GTGTCGTA | 0.44
CGTCGTGC | 0.0916
ATTAAACC | -0.0396
CCGTACCA | 0.368
GCACGAGA | 0.0181
CGTATGGC | 0.413
GTTTCGGA | 0.219
ACACGACA | 0.221
ATCGTACA | 0.468
CTATGGAA | -0.161
CACGAATC | 0.0313
TCGAACGA | 0.368
ACTAAACG | 0.463
TCCGCGCA | -0.0128
ACAAATTC | -0.0428
CCTTTATC | -0.132
GAAAAACC | -0.037
GGCAAGGA | -0.205
ATATATAA | 0.141
ACACGAAA | 0.197
GCCTATCA | -0.187
TTCAGCAA | -0.0506
CGTTTGAA | 0.35
ATATCGTG | 0.0382

Sequence | PBM E-score
CATCACGG | 0.0314
AGAATAGA | -0.17
CGCTGGGA | -0.0151
ATAGTATG | 0.0124
GGTTATAC | 0.383
ATCGTGAG | -0.165
ACAGTAGC | -0.0133
CGTACGTC | 0.338
CAGTCGTC | -0.106
GGACCTAC | 0.0699
GTGTGGCA | -0.371
AGTACACA | 0.143
GGCAGAGA | -0.14
CTGCTACC | -0.161
CATAAACA | -0.00956
AATACGGC | 0.291
ATTCGTAA | 0.399
CACGGCTC | -0.128
CCTTGCGA | -0.195
CATACGCC | 0.307
GTTAACGA | 0.442
AATCCATG | -0.252
CATTTCGA | 0.0247
CTAACGAC | 0.279
ACGACTCG | 0.381

Sequence | PBM E-score
CTACGAGA | 0.359
ACGAGAAT | 0.396
GAATACGA | 0.439
CCTGCAAA | -0.0886
ACGAGCGC | 0.347
GCTACTCC | -0.242
GCGAATTA | 0.179
CTTGACTC | -0.0404
CCGCATAA | 0.121
CCCTATAA | -0.00945
AAATCGTG | 0.0785
AAAAGCTG | 0.0411
AGACCCAT | -0.186
ACGTTTAT | 0.313
CGTACGGC | 0.381
TCACGAAA | -0.0654
AACGATTC | 0.393
ATACGATC | 0.465
ATGTACTA | 0.0361
ACCGAACT | 0.0158
AATCGTGC | 0.229
CAACGAAG | 0.235
ACTTATTG | -0.116
CGCTCGGA | 0.163
CGTATACC | 0.472

Sequence | PBM E-score
GATTAGCC | 0.0747
ATAAGCGA | 0.347
GGCGGGTA | -0.00895
CGTTTGAC | 0.363
CCTTACAA | -0.227
GTTTACTA | 0.224
ATCGGTTA | 0.333
CATCTAGA | 0.0683
CGTACACA | 0.418
CCGATACC | -0.00432
CACGAGGG | 0.114
CCGAACGC | 0.0534
AGCCAACA | -0.098
CACGTACC | 0.188
ACCATACG | 0.399
AGGTCGTA | 0.451
CCTTAACA | -0.0468
ATCGTTAA | 0.435
AAACGCTG | 0.244
GATTCCCC | -0.214
